CHRM1 agonist = human M1 muscarinic receptor agonists, primary screen, Fluo-8 calcium fluorescence, CHO-K1 cells, HTS; CHO-K1 hM1, agonist mode; 0% DMSO, 100% acetylcholine EC100; activation, % at 3 µM; 0.33% of 360,000 active; AID 588814, 2011;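 active = activation above the run's mean compound activation plus 3 SD, cut at about 16% in these data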;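 also: peak over basal fluorescence ratio within a 140 s kinetic read after compound addition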
Target sequence (P11229 whole entry, looked up): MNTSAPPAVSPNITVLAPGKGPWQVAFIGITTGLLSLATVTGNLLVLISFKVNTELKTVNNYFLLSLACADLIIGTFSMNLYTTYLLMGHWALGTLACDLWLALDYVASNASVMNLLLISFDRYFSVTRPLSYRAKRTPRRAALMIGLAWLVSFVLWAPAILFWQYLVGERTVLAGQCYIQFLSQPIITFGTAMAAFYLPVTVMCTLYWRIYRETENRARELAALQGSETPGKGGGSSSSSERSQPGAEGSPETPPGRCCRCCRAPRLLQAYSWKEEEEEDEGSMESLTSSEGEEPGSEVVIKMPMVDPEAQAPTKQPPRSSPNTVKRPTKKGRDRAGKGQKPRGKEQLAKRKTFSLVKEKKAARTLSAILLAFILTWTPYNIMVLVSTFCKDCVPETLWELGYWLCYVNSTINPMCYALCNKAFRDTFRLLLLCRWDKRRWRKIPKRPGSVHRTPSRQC
CHRM1 antagonist = human M1 muscarinic receptor antagonists, primary screen, CHO-K1 cells, Fluo-8 calcium fluorescence, 1536-well; Muscarinic acetylcholine receptor M1 (Homo sapiens), P11229; CHO-K1 hM1, ACh EC80 antagonist; inhibition, % at 3 µM; 1.3% of 360,000 active;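 active = percent inhibition above its own plate's cutoff, namely the mean of that plate's compound wells plus 3 SD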;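 also: peak over basal fluorescence ratio during 140 s after agonist addition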
CHO-K1 Ca antag = counter-screen for M1 antagonists: effect in parental CHO-K1 cells | inhibition, % at 3 µM | AID 602250 | ATP-induced calcium, Fluo-8 fluorescence | 0.6% of 360,000 active;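 active = inhibition above a per-plate cutoff, the plate's mean sample inhibition plus 3 SD, cut at about 24% in these data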
CHO-K1 Ca PAM = nonselective calcium activators in parental CHO-K1 cells, primary screen, counter-screen for M1 PAM project, cell-based, Fluo-8 calcium fluorescence, full deck, 1536-well | ATP EC20; 0% at ATP EC20, 100% at ATP max | 0.02% of 360,000 active | activation, % at 3 µM;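 active = activation above the run cutoff, the mean activation of all test compounds plus 3 SD, cut at about 40% in these data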;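 also: peak over basal fluorescence ratio in a 140 s read after ATP addition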
M1 PAM = human M1 muscarinic receptor positive allosteric modulators, primary screen, CHO-K1 cells, Fluo-8 calcium fluorescence, 1536-well. Muscarinic acetylcholine receptor M1 (Homo sapiens), P11229. CHO-K1 hM1, ACh EC20; 0% = ACh EC20, 100% = maximal ACh. activation, % at 3 µM. 0.088% of 360,000 active; in the data active = activation above about 19%, passing the limit was not always enough
M1 ag parental = counter-screen for M1 agonists: effect in parental CHO-K1 cells; Fluo-8 calcium fluorescence; scaled to maximal ATP response, vehicle zero; activation, % at 3 µM; 0.48% of 360,000 active; AID 602248, 2012; in the data active = activation above about 15%;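 also: untransfected CHO-K1 host cells lacking M1 receptor as counterscreen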
Numbers stand for hits; n = inactive; x = no result shown. Hits are enriched below; roughly 2.3% of the tested compounds scored in any of these assays.

SMILES	CHRM1 agonist	CHRM1 antagonist	CHO-K1 Ca antag	CHO-K1 Ca PAM	M1 PAM	M1 ag parental
CCN(CC)C(=S)NC(=O)c1cc(OC)c(OC)c(OC)c1	n	n	n	n	n	n
CCOCC(=O)Nc1ccccc1C(=O)O	n	n	n	n	n	n
CCOC(=O)c1sc(=S)n(-c2ccccc2Cl)c1C	n	52	n	n	n	n
CCC(C)N1C(=O)C2C(C(=O)Nc3cccc(OC)c3)C3C=CC2(O3)C1C(=O)NC1CCCCC1C (stereo not drawn)	n	n	28	n	n	n
COc1ccc(C(=O)Cn2c(N3CCCCC3)nc3c2c(=O)n(C)c(=O)n3C)cc1OC	n	n	n	n	n	18
Cc1cc(C)c(OCC(=O)OCC(=O)NCc2cccs2)c(C)c1	n	n	n	n	n	n
COc1cccc(-c2nc(CS(=O)(=O)CC(=O)Nc3cc(F)ccc3F)c(C)o2)c1	n	n	n	n	n	n
CCOC(=O)c1sc(NC(=O)CN2C(=O)NC3(CCCCCCC3)C2=O)c(C(=O)OCC)c1C	n	n	n	n	n	n
Cc1ccc(-c2nc(Nc3cccc(C)c3)sc2CC(=O)O)cc1	n	n	26	n	n	n
COc1cccc2c(=O)n(CC(=O)Nc3ccc(F)cc3F)ccc12	n	28.4	n	n	n	n
CC(=O)SCC[N+](C)(C)C	70	n	n	n	n	n
O=C(CN1CCOCC1)Nc1ccccc1-c1ccccc1	n	n	n	n	n	n
O=C(NC(N1CCOCC1)C(Cl)(Cl)Cl)c1ccc(F)cc1 (stereo not drawn)	n	n	n	n	n	18
CC(C)C[C@H]1CN(CCCC[C@@H]2CNC(=O)C(=O)N2CC2CCCCC2)C(=O)C(=O)N1CCC1CCCCC1	x	x	n	n	x	n
O=C(Nc1ccccn1)c1ccc2c(c1)S(=O)(=O)c1ccccc1C2=O	n	n	n	n	n	n
O=C(Nc1ccc(Nc2ccccc2)cc1)c1ccc(Cl)c([N+](=O)[O-])c1	n	31.7	n	n	n	n
CCOc1ccc(NS(=O)(=O)c2ccc(C(=O)N(C)Cc3cccc(OC)c3OC)cc2)cc1	n	n	n	n	n	n
CCCCC[C@H](O)/C=C/[C@H]1CCC(=O)[C@@H]1CCCCCCC(=O)N1CCCCC1CO (stereo partly drawn)	n	n	53	n	n	16
CC(=O)c1ccc(NC(=O)Nc2ccc(Br)cc2C)cc1	n	31	n	n	n	n
CCN1CCN(c2ccc(NC(=O)CCc3c(C)nc4c(-c5ccccc5)c(C)nn4c3C)cc2)CC1	n	37	n	n	n	n
O=C(Nc1ccc(Cl)cc1)c1cc2c(cc1O)[nH]c1ccccc12	n	n	29	n	n	16
COc1ccccc1C(=O)NC(=O)COC(=O)CNC(=O)c1ccccc1F	n	n	n	n	n	n
CC(C)Oc1ccccc1/C=N/NC(=O)c1ccc(F)cc1	n	n	n	n	22	n
Fc1ccc(Cn2cnc3ccccc32)cc1	n	n	n	n	n	n
O=S(=O)(NN1CCOCC1)c1cc(Cl)cc(Cl)c1O	n	n	n	n	n	n
SMILES	CHRM1 agonist	CHRM1 antagonist	CHO-K1 Ca antag	CHO-K1 Ca PAM	M1 PAM	M1 ag parental
C[C@@]12C(=O)Nc3ccc(Br)cc3C(=O)N1[C@H]1c3ccccc3OC[C@@H]1[C@@H]2c1ccccc1	n	26.6	n	n	n	n
COc1cc(-c2cc3nc(NCc4ccco4)ccn3n2)cc(OC)c1OC	n	n	31.6	n	n	n
CC1(c2nnnn2Cc2ccccc2)CCC(=O)N1CCc1c[nH]c2ccccc12 (stereo not drawn)	x	x	n	n	x	n
CCC[C@@H](CN1CCC[C@H]1CN1C(N)=NC[C@@H]1Cc1ccccc1)N1C[C@@H](Cc2ccccc2)N(CCCC2CCCC2)C1=N	n	n	n	n	n	n
CCOC(=O)N1CCN(C(=O)c2cnc(Nc3ccccc3OC)c3ccccc23)CC1	n	33	n	n	n	n
Cc1cccc(N2CCN(C(=O)c3cc(COc4ccc(F)c(F)c4)on3)CC2)n1	n	n	n	n	n	n
O=C(Nc1ccc(N2CCOCC2)cc1)c1ccc(Cl)c(S(=O)(=O)N2CCCCC2)c1	n	n	n	n	n	n
CC(Sc1nnc(-c2cccnc2)n1-c1ccccc1)C(=O)NCc1ccc2c(c1)OCO2 (stereo not drawn)	n	n	n	n	n	n
COc1ccccc1-n1nnnc1SCC(=O)N(C)C1CCS(=O)(=O)C1 (stereo not drawn)	n	n	n	n	n	n
Cn1c2ccccc2c2cc(/C=N/NC(=O)c3cc(O)ccc3O)ccc21	n	29.9	24.4	n	n	n
COc1ccccc1-c1c(C(F)(F)F)oc2cc(OC(=O)c3cccc([N+](=O)[O-])c3C)ccc2c1=O	n	n	n	n	n	n
COc1ccc(N2CCN(C3CCCN(Cc4cccc(C(C)=O)c4)C3)CC2)cc1 (stereo not drawn)	n	n	n	n	n	n
COc1ccc(OCC(=O)Nc2ccc(N3CCOCC3)c(Cl)c2)cc1	n	n	n	n	n	n
CCOC(=O)CSc1ncnc2c1sc1nc(N3CCOCC3)c3c(c12)CCCC3	n	n	34	n	n	n
Cc1c(C(=O)NCc2cccc([N+](=O)[O-])c2)sc(=O)n1Cc1ccc(F)cc1	n	39.2	n	n	n	n
OC(c1cc(-c2cccc(Cl)c2)nc2ccccc12)C1CCCCN1 (stereo not drawn)	n	n	n	n	n	27
C[C@H](CO)N1C[C@H](C)[C@@H](CN(C)S(=O)(=O)c2ccccc2)Oc2ccc(NC(=O)CCN3CCOCC3)cc2C1=O	n	35	n	n	n	n
FC(F)Oc1ccc(NC(=S)NC2CCSc3ccccc32)cc1 (stereo not drawn)	n	87	n	n	n	n
C=CC[n+]1c(/C=C/c2ccc(OC(C)=O)c(OC)c2)ccc2ccccc21	n	n	n	n	n	n
CCOC(=O)C1CCN(c2ccccc2CN2CCN(c3ccccc3OCC)CC2)CC1	n	48	n	n	n	n
O=C(C1CC(=O)N(C2CCCC2)C1)N1CCN(c2ccccc2)CC1 (stereo not drawn)	n	n	60.5	n	n	n
COc1cccc(C(=O)NNC(=O)c2sccc2-n2cccc2)c1	n	n	n	n	n	18
CCOC(=O)c1sc(=S)n(-c2ccccc2Cl)c1SC	n	100	n	n	n	n
Cc1noc(C)c1S(=O)(=O)N1CCN(c2ccc(Cl)cc2)CC1	n	n	n	n	n	n
Cc1nc([N+](=O)[O-])c(SCC(N)=O)n1Cc1ccccc1	n	n	n	n	n	n
c1ccc(NCn2cncn2)nc1	n	n	28	n	n	n

Screening data: PubChem BioAssay, The Scripps Research Institute Molecular Screening Center
